{
  "source": "PubChem BioAssay (Tox21)",
  "note": "Values joined by “and” are separate entries in the source; they are usually repeats but may differ in a detail not shown here. Identical values can stand only once. Results filed as inconclusive are left out. Where a call stands in place of a potency, no number is given. The source holds several records for some structures; these can differ, active in one and inactive in another. Active and inactive are the calls of the source. The call rests on the fitted dose curve; in most records, active means well fitted cell-killing curve with a large enough effect in the repeat runs; inconclusive means weak or mixed curves, or effect the other way; inactive means no such curve, though single readings can be large or run the other way. Potency means the concentration at half of the fitted maximal effect.",
  "data": [
    {"test": "qHTS assay to identify small molecule antagonists of the sonic hedgehog signaling (Shh) pathway - cell viability counter screen (AID 1259367); further: nearly all actives have a fitted effect of over 55% in size", "conditions": "NIH/3T3 Gli1-Luc viability, CellTiter-Fluor, 24 h; series mostly up to 92.4 µM", "from_the_text": "National Center for Advancing Translational Sciences [NCATS]\nNIH Chemical Genomics Center [NCGC]\nU.S. Environmental Protection Agency [EPA]\nNational Institutes of Environmental Health Sciences [NIEHS]\nNational Toxicology Program [NTP]\nU.S. Food and Drug Administration [FDA]\nThe sonic hedgehog (Shh) pathway is essential for normal embryonic development. Dysregulation of the Shh pathway can cause severe developmental defects in organs. Therefore chemicals that interfere with the pathway are potential developmental toxicants. A cell line designated 3T3Gli1-Luc (DMB/OARSA/CFSAN/FDA, Laurel, MD), a NIH/3T3 derived clone containing stably integrated Gli1-Luc reporter is used to detect chemical interference of the Shh pathway, by changes in the expression of the firefly Luc gene under the control of the Gli1 transcriptional response element. This cell line was used to screen Tox21 libraries for identifying and prioritizing the potential developmental toxicants that interfere Shh pathway. Conditioned medium-stimulated mode was used to screen for chemicals inhibiting Shh signaling. The cytotoxicity of the compounds was tested in parallel by measuring the cell viability using CellTiter-Fluor assay system (Promega, Madison, WI) in the same wells.\nTox21 Assay Protocol Summary:\n3T3 Gli1-Luc cells were dispensed at 2,000 per well in 5uL of culture medium into white solid bottom 1536-well plates (Greiner Bio-One, Monroe, NC) using a Multidrop Combi (Thermo Scientific, Waltham, MA) dispenser. The assay plates were incubated at 37 C and 5% CO2 for 4hr, and then 23nL of compounds dissolved in DMSO and positive control were transferred using a Pintool station (Wako, San Diego, CA). The compound transfer was followed by the addition of 1ul conditioned medium or assay buffer using two separate tips of Flying Reagent Dispenser (FRD, Aurora Discovery, San Diego, CA). The assay plates were incubated at 37C and 5% CO2 for 24hr. For viability read, after 23hr of compound treatment, 1uL of CellTiter-Fluor reagent (Promega Corporation, Madison, WI) was added to each well of the assay plates using Flying Reagent Dispenser (FRD, Aurora Discovery, San Diego, CA) and incubated the assay plates at 37C for 1hr. The fluorescence signal was quantified using a ViewLux plate reader (Perkin Elmer, Shelton, CT).", "values": [
      {"compound": "CC(=O)CCC(=O)O", "Potency": "inactive"},
      {"compound": "COc1ccc(C(Cl)=C(c2ccc(OC)cc2)c2ccc(OC)cc2)cc1", "Potency": "inactive"},
      {"compound": "CCCCCCc1ccc(O)cc1O", "Potency": "61.1 µM (active) and inactive"},
      {"compound": "Cc1cc(C)nc(NS(=O)(=O)c2ccc(N)cc2)n1", "Potency": "inactive"},
      {"compound": "Oc1ccccc1", "Potency": "inactive"},
      {"compound": "CCc1nc(N)nc(N)c1-c1ccc(Cl)cc1", "Potency": "inactive"},
      {"compound": "COc1ccc(CN(CCN(C)C)c2ccccn2)cc1", "Potency": "inactive"},
      {"compound": "CC1(C)S[C@@H]2[C@H](NC(=O)[C@H](N)c3ccccc3)C(=O)N2[C@H]1C(=O)O", "Potency": "inactive"},
      {"compound": "CC(C)c1c(C(=O)Nc2ccccc2)c(-c2ccccc2)c(-c2ccc(F)cc2)n1CC[C@@H](O)C[C@@H](O)CC(=O)O", "Potency": "inactive"},
      {"compound": "OC[C@H]1O[C@H](O[C@]2(CCl)O[C@H](CCl)[C@@H](O)[C@@H]2O)[C@H](O)[C@@H](O)[C@H]1Cl", "Potency": "inactive"},
      {"compound": "CN(C)C(=S)SC(=S)N(C)C", "Potency": "789 nM (active) and 217 nM (active) and 6.68 µM (active)"},
      {"compound": "C/C=C/C=C/C(=O)O", "Potency": "inactive"},
      {"compound": "NS(=O)(=O)c1cc2c(cc1Cl)NCNS2(=O)=O", "Potency": "inactive"},
      {"compound": "Cc1ncc([N+](=O)[O-])n1C", "Potency": "inactive"},
      {"compound": "CCN(CC)C(=O)c1cccc(C)c1", "Potency": "inactive"},
      {"compound": "Nc1c2c(nc3ccccc13)CCCC2", "Potency": "inactive"},
      {"compound": "Cc1cccc(C)c1", "Potency": "inactive"},
      {"compound": "Nc1ccc(O)c([N+](=O)[O-])c1", "Potency": "30.6 µM (active)"},
      {"compound": "CCOC(N)=O", "Potency": "inactive"},
      {"compound": "CN(C)C(=O)Nc1ccc(Cl)c(Cl)c1", "Potency": "inactive"},
      {"compound": "CCCCCCCCCCCC[N+](C)(C)Cc1ccccc1", "Potency": "66.4 µM (active)"},
      {"compound": "CCCC[P+](CCCC)(CCCC)CCCC", "Potency": "inactive"},
      {"compound": "COc1cccc(O)c1O", "Potency": "56.6 µM (active)"},
      {"compound": "NC(=O)c1cccnc1", "Potency": "inactive"},
      {"compound": "COc1ccc2cc(S(=O)(=O)N[C@H](CC(=O)N[C@H](Cc3ccc(CN4[C@H](C)CCC[C@@H]4C)cc3)C(=O)N(C)C(C)C)c3ccc4c(c3)OCO4)ccc2c1", "Potency": "29 µM (active)"},
      {"compound": "CCCCCCCC(=O)OCC(COC(=O)CCCCCCC)OC(=O)CCCCCCC", "Potency": "inactive"},
      {"compound": "CC(=O)Nc1c(I)c(NC(C)=O)c(I)c(C(=O)O)c1I", "Potency": "inactive"},
      {"compound": "O=C(O)c1ccccc1", "Potency": "inactive"},
      {"compound": "CN1CCc2cccc3c2[C@H]1Cc1ccc(O)c(O)c1-3", "Potency": "30.9 µM (active) and 18.1 µM (active) and 21.1 µM (active)"},
      {"compound": "O=C1OC2(c3ccccc31)c1cc(Br)c(O)c(Br)c1Oc1c2cc(Br)c(O)c1Br", "Potency": "inactive"},
      {"compound": "O=C1O[C@H]([C@@H](O)CO)C(O)=C1O", "Potency": "inactive"},
      {"compound": "Cc1ccc(S(=O)(=O)O)cc1", "Potency": "inactive"},
      {"compound": "C[C@](N)(Cc1ccc(O)c(O)c1)C(=O)O", "Potency": "inactive"},
      {"compound": "Cn1c(=O)c2c(ncn2C)n(C)c1=O", "Potency": "55.1 µM (active) and inactive"},
      {"compound": "O=S1(=O)OC(c2ccc(O)cc2)(c2ccc(O)cc2)c2ccccc21", "Potency": "21.7 µM (active) and 24.3 µM (active) and 11.9 µM (active)"},
      {"compound": "CCN(Cc1c(F)cccc1Cl)c1c([N+](=O)[O-])cc(C(F)(F)F)cc1[N+](=O)[O-]", "Potency": "inactive"},
      {"compound": "CCCCC1(COC(=O)CCC(=O)O)C(=O)N(c2ccccc2)N(c2ccccc2)C1=O", "Potency": "inactive"},
      {"compound": "Cc1c(C(=O)O)c(O)cc2c1C(=O)c1c(O)c([C@@H]3O[C@H](CO)[C@@H](O)[C@H](O)[C@H]3O)c(O)c(O)c1C2=O", "Potency": "29.9 µM (active) and 27.3 µM (active)"},
      {"compound": "C=C(C)C(=O)OCC(C)O", "note": "(stereo not given)", "Potency": "inactive"},
      {"compound": "O=CC(=O)c1ccccc1", "Potency": "inactive"}
    ]}
  ]
}
